{"source": "PubChem BioAssay (NCATS)", "data": [{"test": "High-throughput drug toxicity screening in the BPDCN cell line Gen2.2 (AID 1224824);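 further: cells exposed to compounds for 48 h before reading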", "details": "Gen2.2 BPDCN cells; at 45.8 µM (top of the series) unless noted", "method_in_brief": "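CellTiter-Glo luminescence after 48 h compound exposure of Gen2.2 cells; percent activity set with DMSO as 100% and bortezomib (9.2 uM final) as 0%. Cells seeded at 500 per well, RPMI + 10% FBS, 37 °C.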", "units": {"cell viability, % of control (lower = more cytotoxic)": "%"}, "values": [{"compound": "Fc1ccc(C(c2ccc(F)cc2)N2CCN(CC=Cc3ccccc3)CC2)cc1", "cell viability, % of control (lower = more cytotoxic)": 18.7}, {"compound": "Cc1c(-c2cccc3c(CCCOc4cccc5ccccc45)c(C(=O)O)n(Cc4cccnc4)c23)c(COc2ccc(N3CCN([S+](=O)([O-])N(C)C)CC3)cc2)nn1C", "cell viability, % of control (lower = more cytotoxic)": 121}, {"compound": "COc1c(C)c2c(c(O)c1CC=C(C)CCC(=O)O)C(=O)OC2", "cell viability, % of control (lower = more cytotoxic)": 94.4}, {"compound": "N[C@@H](CC(=O)N1CCn2c(nnc2C(F)(F)F)C1)Cc1cc(F)c(F)cc1F", "cell viability, % of control (lower = more cytotoxic)": 162}, {"compound": "CN(C(Cc1ccc(OS(=O)(=O)c2cccc3cnccc23)cc1)C(=O)N1CCN(c2ccccc2)CC1)S(=O)(=O)c1cccc2cnccc12", "note": "(stereo not drawn)", "cell viability, % of control (lower = more cytotoxic)": 116}, {"compound": "COc1cc(C=CC(=O)O)ccc1O", "cell viability, % of control (lower = more cytotoxic)": 105}, {"compound": "CCC(=C(CC)c1ccc(O)cc1)c1ccc(O)cc1", "cell viability, % of control (lower = more cytotoxic)": 111}, {"compound": "Cc1ccc2c(=O)c3cccc(CC(=O)O)c3oc2c1C", "cell viability, % of control (lower = more cytotoxic)": 78}, {"compound": "COc1ccc2c(c1)c(C1=C(c3c[nH]c4ccccc34)C(=O)NC1=O)cn2CCCN(C)C", "cell viability, % of control (lower = more cytotoxic)": 8.51}, {"compound": "CCN(CC)CCCCNc1nc2cc(Cl)c(Cl)cc2nc1-c1ccc(-c2cccs2)s1", "cell viability, % of control (lower = more cytotoxic)": 5.29}, {"compound": "CC[C@]1(O)C[C@H]2CN(CCC3=c4ccccc4=N[C]3[C@@](C(=O)OC)(c3cc4c(cc3OC)N(C)[C@H]3[C@@](O)(C(N)=O)[C@H](O)[C@]5(CC)C=CCN6CC[C@]43[C@@H]65)C2)C1", "cell viability, % of control (lower = more cytotoxic)": 14.7}, {"compound": "CN[C@@H](C)[C@H]1[C@H](O)C[C@@]2(C)[C@@H]3CC[C@H]4C(C)(C)[C@@H](NC)CC[C@@]45C[C@@]35CC[C@]12C", "cell viability, % of control (lower = more cytotoxic)": 71.1}, {"compound": "O=S(=O)(NCCNCC=Cc1ccc(Br)cc1)c1cccc2cnccc12", "cell viability, % of control (lower = more cytotoxic)": 247}, {"compound": "CNC(=O)[C@H](CC1=CN=C2C=CCC=C12)NC(=O)[C@@H](CC(=O)NO)CC(C)C", "cell viability, % of control (lower = more cytotoxic)": 31.3}, {"compound": "CN1CCN(c2cccc(Nc3nc4c(-c5ccc(S(C)(=O)=O)cc5)cccn4n3)c2)CC1", "cell viability, % of control (lower = more cytotoxic)": 83}, {"compound": "COc1nccc(-c2c(-c3ccc(F)cc3)ncn2C2CCNCC2)n1", "cell viability, % of control (lower = more cytotoxic)": 136}, {"compound": "C[C@@H](O[C@H]1OCCN(Cc2n[nH]c(=O)[nH]2)[C@@H]1c1ccc(F)cc1)c1cc(C(F)(F)F)cc(C(F)(F)F)c1", "cell viability, % of control (lower = more cytotoxic)": 39.1}, {"compound": "CN(CC=CC#CC(C)(C)C)Cc1cccc2ccccc12", "cell viability, % of control (lower = more cytotoxic)": 194}, {"compound": "O=C1NC(=O)C(c2cnc3ccccn23)=C1c1cn2c3c(cccc13)CN(C(=O)N1CCOCC1)CC2", "cell viability, % of control (lower = more cytotoxic)": 36.5}, {"compound": "COc1ccc2cc1Oc1ccc(cc1)C[C@H]1c3cc(c(OC)cc3CCN1C)Oc1c(OC)c(OC)cc3c1[C@H](C2)N(C)CC3", "cell viability, % of control (lower = more cytotoxic)": 146}, {"compound": "OCCn1cc(-c2ccc3c(c2)CCC3=NO)c(-c2ccncc2)n1", "cell viability, % of control (lower = more cytotoxic)": 4.73}, {"compound": "CCC(C)SSc1ncc[nH]1", "note": "(stereo not drawn)", "cell viability, % of control (lower = more cytotoxic)": 7.07}, {"compound": "Cc1ccccc1C(=O)c1ccc(Nc2ccc(Br)cc2N)cc1Cl", "cell viability, % of control (lower = more cytotoxic)": 182}, {"compound": "Fc1ccc(CNc2ncnc3ccc(F)cc23)cc1", "cell viability, % of control (lower = more cytotoxic)": 91.2}]}, {"test": "High-throughput drug toxicity screening in the BPDCN cell line Cal-1 (AID 1224825)", "details": "Cal-1 BPDCN cell viability, qHTS; at 45.8 µM (top of the series) unless noted", "method_in_brief": "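Exponentially growing Cal-1 cells, 500 per well in phenol red-free RPMI with 10% FBS, were exposed to compounds for 48 h at 37 °C, 5% CO2. Viability was read by CellTiter-Glo luminescence and normalised to DMSO (100%) and 9.2 uM bortezomib (0%).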", "units": {"viability (% of control)": "%"}, "values": [{"compound": "CC(C)c1onc(-c2c(Cl)cccc2Cl)c1COc1ccc(C=Cc2cccc(C(=O)O)c2)c(Cl)c1", "viability (% of control)": 107}, {"compound": "O=C1NC(=O)C(=Cc2ccc(-c3ccc(F)cc3O)o2)S1", "viability (% of control)": 92.1}, {"compound": "COc1cc2nccc(Oc3ccc(NC(=O)Nc4ccc(F)cc4F)c(F)c3)c2cc1OC", "viability (% of control)": 86.2}, {"compound": "C#C[C@]1(O)CC[C@H]2[C@H]3CCc4cc(OC)ccc4[C@H]3CC[C@@]21C", "viability (% of control)": 98}, {"compound": "CCC(=O)OCC(=O)[C@@]1(OC(=O)CC)[C@@H](C)C[C@@H]2[C@H]3CCC4=CC(=O)C=C[C@]4(C)[C@@]3(F)[C@@H](O)C[C@@]21C", "viability (% of control)": 15}, {"compound": "CNC(=O)c1cc(COc2nnc(Nc3ccc(Cl)cc3)c3ccoc23)ccn1", "viability (% of control)": 92.9}, {"compound": "CC(C)(C)c1nc(-c2cccc(NS(=O)(=O)c3c(F)cccc3F)c2F)c(-c2ccnc(N)n2)s1", "viability (% of control)": 55.4}, {"compound": "COC1CCC(C(=O)c2ccc3nc4c(cc3c2)CCCO4)CC1", "note": "(stereo not drawn)", "viability (% of control)": 85.9}, {"compound": "CC(C)(O)CC(=O)NCCn1ccc2ncnc(Nc3ccc(Oc4cccc(C(F)(F)F)c4)c(Cl)c3)c21", "viability (% of control)": 61.4}, {"compound": "CC[C@H](NC(=O)[C@H](C)NC)C(=O)N1C[C@@H](O)C[C@H]1Cc1c(-c2[nH]c3cc(F)ccc3c2C[C@H]2C[C@H](O)CN2C(=O)[C@H](CC)NC(=O)[C@H](C)NC)[nH]c2cc(F)ccc12", "viability (% of control)": 7.23}, {"compound": "C[C@H]1COC2=C1C(=O)C(=O)c1c2ccc2c1CCCC2(C)C", "viability (% of control)": 56.6}, {"compound": "Cn1cnc(-c2cc3nccc(Oc4ccc(NC(=S)NC(=O)Cc5ccccc5)cc4F)c3s2)c1", "viability (% of control)": 8.37}, {"compound": "Fc1ccc(C(c2ccc(F)cc2)N2CCN(CC=Cc3ccccc3)CC2)cc1", "viability (% of control)": 30.9}, {"compound": "Cc1c(-c2cccc3c(CCCOc4cccc5ccccc45)c(C(=O)O)n(Cc4cccnc4)c23)c(COc2ccc(N3CCN([S+](=O)([O-])N(C)C)CC3)cc2)nn1C", "viability (% of control)": 86.1}, {"compound": "N[C@@H](CC(=O)N1CCn2c(nnc2C(F)(F)F)C1)Cc1cc(F)c(F)cc1F", "viability (% of control)": 111}, {"compound": "CN(C(Cc1ccc(OS(=O)(=O)c2cccc3cnccc23)cc1)C(=O)N1CCN(c2ccccc2)CC1)S(=O)(=O)c1cccc2cnccc12", "note": "(stereo not drawn)", "viability (% of control)": 85.3}, {"compound": "COc1cc(C=CC(=O)O)ccc1O", "viability (% of control)": 96.5}, {"compound": "CCC(=C(CC)c1ccc(O)cc1)c1ccc(O)cc1", "viability (% of control)": 25.3}, {"compound": "Cc1ccc2c(=O)c3cccc(CC(=O)O)c3oc2c1C", "viability (% of control)": 50.1}, {"compound": "COc1ccc2c(c1)c(C1=C(c3c[nH]c4ccccc34)C(=O)NC1=O)cn2CCCN(C)C", "viability (% of control)": 8.47}, {"compound": "CCN(CC)CCCCNc1nc2cc(Cl)c(Cl)cc2nc1-c1ccc(-c2cccs2)s1", "viability (% of control)": 4.45}, {"compound": "CC[C@]1(O)C[C@H]2CN(CCC3=c4ccccc4=N[C]3[C@@](C(=O)OC)(c3cc4c(cc3OC)N(C)[C@H]3[C@@](O)(C(N)=O)[C@H](O)[C@]5(CC)C=CCN6CC[C@]43[C@@H]65)C2)C1", "viability (% of control)": 14.9}, {"compound": "CN[C@@H](C)[C@H]1[C@H](O)C[C@@]2(C)[C@@H]3CC[C@H]4C(C)(C)[C@@H](NC)CC[C@@]45C[C@@]35CC[C@]12C", "viability (% of control)": 89.5}, {"compound": "O=S(=O)(NCCNCC=Cc1ccc(Br)cc1)c1cccc2cnccc12", "viability (% of control)": 57.7}, {"compound": "CNC(=O)[C@H](CC1=CN=C2C=CCC=C12)NC(=O)[C@@H](CC(=O)NO)CC(C)C", "viability (% of control)": 8.09}, {"compound": "CN1CCN(c2cccc(Nc3nc4c(-c5ccc(S(C)(=O)=O)cc5)cccn4n3)c2)CC1", "viability (% of control)": 50.9}, {"compound": "COc1nccc(-c2c(-c3ccc(F)cc3)ncn2C2CCNCC2)n1", "viability (% of control)": 73.4}, {"compound": "C[C@@H](O[C@H]1OCCN(Cc2n[nH]c(=O)[nH]2)[C@@H]1c1ccc(F)cc1)c1cc(C(F)(F)F)cc(C(F)(F)F)c1", "viability (% of control)": 16.1}, {"compound": "CN(CC=CC#CC(C)(C)C)Cc1cccc2ccccc12", "viability (% of control)": 115}, {"compound": "O=C1NC(=O)C(c2cnc3ccccn23)=C1c1cn2c3c(cccc13)CN(C(=O)N1CCOCC1)CC2", "viability (% of control)": 24.4}, {"compound": "COc1ccc2cc1Oc1ccc(cc1)C[C@H]1c3cc(c(OC)cc3CCN1C)Oc1c(OC)c(OC)cc3c1[C@H](C2)N(C)CC3", "viability (% of control)": 94.6}, {"compound": "OCCn1cc(-c2ccc3c(c2)CCC3=NO)c(-c2ccncc2)n1", "viability (% of control)": 76.4}, {"compound": "CCC(C)SSc1ncc[nH]1", "note": "(stereo not drawn)", "viability (% of control)": 6.97}, {"compound": "Fc1ccc(CNc2ncnc3ccc(F)cc23)cc1", "viability (% of control)": 93.2}]}]}
